Hit rate of the full screen: of about 330,000 compounds, about 2,800 (0.85%) were called active. Shown is part of a subset that was picked to be rich in actives. A number with no mark means an inactive call.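 How the source made its calls: active means mean inhibition across replicates of 60% or more, whatever share of single replicates reaches that level; inconclusive means some that reach 60%, reason not given; inactive means mean inhibition across replicates below 60%.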

Consider 24 compounds from PubChem BioAssay AID488899 (Broad Institute, 2010).

The experiment in a line: inhibitors of MITF-dependent TRPM1 promoter reporter, primary screen, cell-based, SK-MEL-5, single point, luciferase (AID 488899). The settings on record: SK-MEL-5 TRPM1 promoter luciferase, 24 h; at 12.5 µM; hits give high values.
A word on the inhibition: it is the drop in the measured response relative to a control, in per cent. In the case of `Cn1cc(S(=O)(=O)N2CCN(c3ccc(F)cc3)CC2)c(=O)n(C)c1=O`, the inhibition is 1.94%.

Turning to `CCOc1ccc(NC(=O)CSc2ncnc3c2sc2ccccc23)cc1`, the inhibition is 4.52%.

Take `CCN1C(=O)N[C@@H](c2ccccc2)[C@H](C(C)=O)[C@H]1C`: the inhibition is 2.98%.

In the case of `NS(=O)(=O)c1ccccc1NC(=O)c1c(O)c2ccccc2[nH]c1=O`, the inhibition is -57.1%.

As to `COc1ccc(CN2CCNC(=O)C2CC(=O)NCc2cn[nH]c2-c2ccccc2)c(F)c1` (centres undefined), the inhibition was -6.25%.

For the compound `CCc1ccc(OCC2c3cc(OC)c(OC)cc3CCN2C(C)=O)cc1` (centres undefined), the inhibition was -0.63%.

Take `O=C1CC[C@@H]2CC3(C[C@@H]4CCN1[C@H]24)Nc1cc([N+](=O)[O-])ccc1NC3=NC1CCCCC1` (some centres undefined): the inhibition was -4.61%.

Take `Cc1csc(NC(=O)CSc2nnc(-c3cccnc3)o2)n1`: the inhibition is -14.8%.

`COc1ccc(C2=Nn3c(nnc3-c3ccccc3OC)SC2)cc1OC1CCCC1`: the inhibition is 65.9% (active).

For `CCOC(=O)CCCNC(=O)CN1C(=O)NC(CCc2ccccc2)C1=O` (centres undefined), the inhibition is 4.69%.

For the compound `CC(=O)Nc1ccccc1Sc1ccc2c3c(cccc13)C(=O)N(c1ccc(C)cc1)C2=O`, the inhibition was 65.2% (active).

Take `CCOc1ccc(CNC(=O)C2CCCN(c3nnc(C)c4c(C)n(-c5ccccc5)nc34)C2)cc1` (centres undefined): the inhibition was 48.5%.

In the case of `O=C(c1ccc2nc(N3CCOCC3)sc2c1)N1CCN(c2ccc(Cl)cc2)CC1`, the inhibition is 4.87%.

As to `Nc1ccc2c(c1)C(O)c1ccc(Cl)cc1-2` (centres undefined), the inhibition was -6.14%.

With `COC(=O)C1CC2=C(CC(C)(C)CC2=O)N(c2ccccc2)C1=O` (centres undefined), the inhibition is -6.85%.

As to `C=CCNc1nnc(SCC(=O)N2CCCCC2)c2ccccc12`, the inhibition was 11.5%.

Take `CCN(CC)S(=O)(=O)c1ccc(NC(=O)c2cccnc2Cl)c(NC(=O)c2cccnc2Cl)c1`: the inhibition is 74.2% (active).

As for `CC(C)OC(=O)c1ccc(NCc2cc(O)ccc2O)cc1Cl`, the inhibition is 5.02%.

With `CN(C(=O)c1cc2c(=O)n3ccccc3nc2s1)C1CCCCC1`, the inhibition was -36.7%.

On to `COc1ccc(CCNc2cc(N3CCN(C(=O)c4ccccc4OC)CC3)ccc2[N+](=O)[O-])cc1OC`, for which the inhibition is 77.2% (active).

For `CCOc1cc(N2CCOCC2)c(OCC)cc1NC(=O)COc1cccc(Cl)c1`, the inhibition is 0.482%.

With `CCc1nc(Nc2ccc(NC(C)=O)cc2)c2oc3ccccc3c2n1`, the inhibition was 5.96%.

Take `O=C(NCCc1ccccc1)c1cccc(NC(=O)c2ccccc2)c1`: the inhibition was -26.7%.

`CCCCN(C(=O)c1ccc(OC(F)(F)F)cc1)c1c(N)n(CCC)c(=O)[nH]c1=O`: the inhibition is -1.56%.
